High-throughput results (PubChem BioAssay)
SW480 rereplic: DNA re-replication induction in SW480 cells | SW480 DNA re-replication, Hoechst DNA content imaging, 48 h | Potency, µM (top dose mostly 46.1 µM), without a hit: at the highest dose re-replication activation, hits mostly activators | 340,000 tested, 1.8% active; further: % of control where 0% means no effect; nearly all actives have a fitted effect of over 55% in size
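Image-based DNA-content assay: after two days of treatment, nuclei were labelled with the DNA dye Hoechst and imaged, and hits were compounds raising the count of nuclei showing high fluorescence intensity.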
KB-V1 MDR tox: kills drug-selected multidrug resistant KB-V1 cells; KB-V1 MDR cells viability, CellTiter-Glo, 72 h; Potency, µM (highest dose often 46.1 µM), hits mostly cytotoxic; 400,000 tested, 3.4% active; AID 1347076; further: on the % scale 0 is the no-effect control and ±100 the full control effect; nearly all actives have a fitted effect of over 60% in size
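Following 72 h at 37 degrees C with compound, KB-V1 cell viability was read by CellTiter-Glo luminescence, medium being phenol-red-free DMEM plus 10% FBS; concentration-response parameters came from normalized, curve-fitted qHTS data.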
MCF10A rerep: inducers of DNA re-replication in MCF 10A breast cells | MCF 10A DNA re-replication, Hoechst nuclear intensity, 48 h | Potency, µM (top dose mostly 46.1 µM), without a hit: top-dose activity, positive = re-replication, usual class: activators | 350,000 tested, 2.9% active | AID 624296; further: % of control where 0% means no effect; nearly all actives have a fitted effect of over 50% in size
KB-3-1 tox: kills parental KB-3-1 adenocarcinoma cells; KB-3-1 viability, CellTiter-Glo ATP luminescence, 72 h; Potency, µM (highest dose often 46.1 µM), most hits filed as cytotoxic; 400,000 tested, 1.4% active; AID 1347075; further: on the % scale 0 is the no-effect control and ±100 the full control effect; nearly all actives have a fitted effect of over 60% in size
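KB-3-1 parental drug-naive adenocarcinoma cells in DMEM/10% FBS, incubated 72 h at 37 C with pin-transferred compounds across a concentration series. Viability by CellTiter-Glo luminescence; concentration-response curves fitted after normalization.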
ELG1 repair inh: ELG1-dependent DNA repair inhibition | HEK293T ELG1-luciferase reporter, luminescence, 16 h; DNA damage induced by 5-fluorouridine | Potency, µM (titrated, usually from 46.1 µM), for the others: at the highest dose activity change, negative = inhibition, most hits filed as inhibitors | 330,000 tested, 2.3% active | AID 504467; further: on the % scale 0 is the no-effect control and ±100 the full control effect; nearly all actives have a fitted effect of over 55% in size
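Overnight (16 hr) co-exposure of 2,000 cells/well to 5-fluorouridine and compound at 37 °C preceded detection. Luciferase was quantified via ONE-Glo luminescence; loss of signal denotes inhibition.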
Numbers without * were called inactive. An excerpt weighted towards active compounds, which were near 8.1% of everything screened. The call rests on the fitted dose curve; in most records, active means well fitted curve in the direction sought with a large enough effect; inconclusive means small, poorly fitted or top-dose-only effect, or another doubt; inactive means no such curve, though single readings can be large; an effect the other way counts as inactive or inconclusive. Potency means the concentration at half of the fitted maximal effect.

CCCCCCCCCCCCCCCC(C)C1=NCCN1 (stereo not given) was read as KB-V1 MDR tox inactive and KB-3-1 tox inactive.
`O=C(CC(c1ccccc1)C1CCCCC1=O)c1ccccc1` (stereo not given) gave SW480 rereplic 5%, KB-V1 MDR tox inactive, MCF10A rerep 27% and KB-3-1 tox inactive.
Screening CCSc1ccc(-c2nn(-c3ccccc3)cc2/C=C(/C#N)C(=O)NCCCOC)cc1 returned SW480 rereplic inconclusive, KB-V1 MDR tox inactive, MCF10A rerep 15µM*, KB-3-1 tox inactive and ELG1 repair inh 10%.
For CC1CCCCN1C(=O)COC(=O)CSc1ccc(C(N)=O)cc1[N+](=O)[O-] (stereo not given) the results were SW480 rereplic 6.5µM*, KB-V1 MDR tox inactive, MCF10A rerep inconclusive and KB-3-1 tox inactive.
Cc1cc(Cl)c(S(=O)(=O)N2CCCCCC2)cc1OCC(=O)NC1CCCCC1 was read as SW480 rereplic -6%, KB-V1 MDR tox inactive, MCF10A rerep 0%, KB-3-1 tox inactive and ELG1 repair inh 9.2µM*.
`CC(O)CNc1nc2c(c(=O)n(C)c(=O)n2C)n1C/C=C/c1ccccc1` (stereo not given) gave SW480 rereplic -3%, KB-V1 MDR tox inconclusive, MCF10A rerep -7%, KB-3-1 tox inactive and ELG1 repair inh 23µM*.
CCCc1c(-c2cccc(F)c2)ncn1Cc1ccccc1OC was read as KB-V1 MDR tox inconclusive and KB-3-1 tox inactive.
For Cn1nnnc1Sc1ncnc2scc(-c3ccsc3)c12 the results were SW480 rereplic inconclusive, KB-V1 MDR tox inactive, MCF10A rerep 16µM*, KB-3-1 tox inconclusive and ELG1 repair inh inconclusive.
Screening COc1ccc(-c2cc(-c3ccc4c(c3)NC(=O)CO4)nc3c2COc2ccc(F)cc2-3)cc1 returned KB-V1 MDR tox inactive and KB-3-1 tox inactive.
Screening CC(C)(C)c1cc(CCC(=O)NN)cc(C(C)(C)C)c1O returned SW480 rereplic 2%, KB-V1 MDR tox inactive, MCF10A rerep 0%, KB-3-1 tox inactive and ELG1 repair inh -10%.
For CCCN(Cc1nc2cc(Cl)ccc2c(=O)[nH]1)C(=O)c1ccc(S(=O)(=O)N2CCCC2)cc1 the results were SW480 rereplic 12%, KB-V1 MDR tox inactive, MCF10A rerep 10%, KB-3-1 tox inactive and ELG1 repair inh inconclusive.
Screening Cc1ccc(C(=C2C3C=CC2C2C(=O)NC(=O)C32)c2ccc(C)cc2)cc1 (stereo not given) returned SW480 rereplic 26%, KB-V1 MDR tox 15µM*, MCF10A rerep inconclusive, KB-3-1 tox inconclusive and ELG1 repair inh -29%.
Cn1c(=O)c2c(nc(CN3CCN(c4ccccc4)CC3)n2Cc2ccccc2Cl)n(C)c1=O was read as SW480 rereplic inconclusive, KB-V1 MDR tox 8.2µM*, MCF10A rerep inconclusive, KB-3-1 tox inconclusive and ELG1 repair inh inconclusive.
For COc1ccc2c(c1)C(CC(C)=O)N(c1ccc(-c3cnc(OC)nc3)cc1)C(c1ccsc1)=C2 (stereo not given) the results were KB-V1 MDR tox inactive and KB-3-1 tox inactive.
COC(=O)CSc1nc(COc2ccccc2)nc2ccccc12 was read as SW480 rereplic 1%, KB-V1 MDR tox inactive, MCF10A rerep -9%, KB-3-1 tox inconclusive and ELG1 repair inh 9%.
O=C(Cn1ncc2c3ccccc3n(Cc3ccccc3)c2c1=O)NCCCN1CCCCC1 was read as KB-V1 MDR tox inactive and KB-3-1 tox inactive.
Nc1ncnc2c1C1(CCCCC1)Cc1ccccc1-2 was read as SW480 rereplic 1%, KB-V1 MDR tox 23µM*, MCF10A rerep 1%, KB-3-1 tox inconclusive and ELG1 repair inh 10µM*.
Cn1nccc1NS(=O)(=O)c1ccc(NC(=O)C(F)(F)F)cc1 was read as SW480 rereplic 2.9µM*, KB-V1 MDR tox inactive, MCF10A rerep 5%, KB-3-1 tox inactive and ELG1 repair inh 3%.
For CCC(C)N(C(=O)CSc1nnc(-c2ccco2)n1C)C1CCS(=O)(=O)C1 (stereo not given) the results were SW480 rereplic -121%, KB-V1 MDR tox inactive, MCF10A rerep 0%, KB-3-1 tox inactive and ELG1 repair inh -10%.
`CCN(CC)CCCNC(=O)C(=O)Nc1ccc2nc3n(c(=O)c2c1)CCCCC3` gave KB-V1 MDR tox inactive and KB-3-1 tox inactive.
For CC(C)(C)c1ccc(C(=O)Nc2ccc(N3CCOCC3)cc2)cc1 the results were SW480 rereplic -1%, KB-V1 MDR tox inconclusive, MCF10A rerep 16%, KB-3-1 tox inactive and ELG1 repair inh 18µM*.
Screening Cc1ccc(C2c3c(-c4ccccc4O)n[nH]c3C(=O)N2Cc2ccncc2)cc1 (stereo not given) returned SW480 rereplic 18µM*, KB-V1 MDR tox inconclusive, MCF10A rerep 7.3µM*, KB-3-1 tox 8.2µM* and ELG1 repair inh -17%.
`CCOc1ccc(NC(=O)CN2CCSc3ccc(S(=O)(=O)N4CCCC4)cc32)cc1` gave KB-V1 MDR tox 10µM* and KB-3-1 tox inconclusive.
Screening COC(=O)C(C)SC1=N/C(=C/c2ccc(-n3cncn3)cc2)C(=O)N1 (stereo not given) returned SW480 rereplic inconclusive, KB-V1 MDR tox inactive, MCF10A rerep 16µM*, KB-3-1 tox inactive and ELG1 repair inh -5%.
Screening CCOC(=O)[C@]12CCC=C1N(Cc1cccc3ccccc13)C(=O)[C@H](CC(=O)N1CCSCC1)C2 returned KB-V1 MDR tox inconclusive and KB-3-1 tox inactive.
Cc1cccc(NC(=O)c2sc(Cl)nc2-c2ccccc2)c1 was read as SW480 rereplic -3%, KB-V1 MDR tox inactive, MCF10A rerep 26%, KB-3-1 tox inconclusive and ELG1 repair inh 7%.
CN1CCC2(CC1)N=C(c1ccc(F)cc1)C(=S)N2C(=O)c1ccc(C(C)(C)C)cc1 was read as SW480 rereplic 3%, KB-V1 MDR tox inconclusive, MCF10A rerep 8.2µM*, KB-3-1 tox inconclusive and ELG1 repair inh -5%.
CCOC(=O)CC(=O)CSc1nc2c(cc1C#N)CCC2 was read as SW480 rereplic inconclusive, KB-V1 MDR tox inactive, MCF10A rerep 4.6µM*, KB-3-1 tox inactive and ELG1 repair inh 17%.
`NC(=O)COC(=O)CC12CC3CC(CC(Br)(C3)C1)C2` gave SW480 rereplic -1%, KB-V1 MDR tox inactive, MCF10A rerep 1%, KB-3-1 tox inactive and ELG1 repair inh 2%.
